PubChem BioAssay (NCATS)
Records with an inconclusive call do not appear. Calls of active or inactive are those of the source. Unless noted, the call rests on the fitted dose curve; in most records, active means well fitted curve in the direction sought with a large enough effect; inconclusive means small, poorly fitted or top-dose-only effect, or another doubt; inactive means no such curve, though single readings can be large; an effect the other way counts as inactive or inconclusive.

Assays:
[1] = Quantitative High-Throughput drug screen in 47 multiple myeloma cell lines against the NCATS MIPE library collection: RPMI8226_ATCC cell viability assay (AID 1919871); further: nearly all actives have a fitted effect of over 30% in size; further: potency means the concentration at half of the fitted maximal effect
Outline: (§1)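 qHTS format: cells plated (500/well), pin-dosed with MIPE 4.0 compounds, kept 48 h at 37 °C. Readout was CellTiter-Glo luminescence, median RLU.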

[2] = qHTS drug screen for cell cycle checkpoint inhibitors in PARPi-resistant BRCA-mutant ovarian cancer cell lines. (AID 1963452; calls by dose curve); settings: PEO1/OlaR viability, CellTiter-Glo luminescence, 96 h, stronger effect = lower value
Outline: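 PEO1, PEO4 and PEO1/OlaR ovarian cancer cells, 600 per well, exposed 96 h at 37C to a dilution series. Viability read by CellTiter-Glo luminescence, normalized to DMSO and empty wells; activity summarized as Z-AUC.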

[3] = Quantitative High-Throughput drug screen in 47 multiple myeloma cell lines against the NCATS MIPE library collection: KMS11_JCRBsus cell viability assay (AID 1919873); further: nearly all actives have a fitted effect of over 50% in size; further: potency means the concentration at half of the fitted maximal effect
Outline: as §1

[4] = Quantitative High-Throughput drug screen in 47 multiple myeloma cell lines against the NCATS MIPE library collection: KMS28BM_JCRB cell viability assay (AID 1919874); further: nearly all actives have a fitted effect of over 35% in size; further: potency means the concentration at half of the fitted maximal effect
Outline: as §1

[5] = qHTS for identification of novel therapeutic agents for treatment of microphthalmiaassociated transcription factor (MiT) renal cell carcinoma (RCC) (AID 1963991); settings: CellTiter-Glo, 48 h, stronger effect = lower value
Outline: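 Curves over 11 concentrations were fitted to CellTiter-Glo luminescence, scaled between empty wells (0%) and DMSO (100%) viability. Cells were UOK109, UOK124 and UOK145 TFE3-fusion RCC lines at 500/well, exposed 48 hours at 37 C.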

[6] = qHTS profiling for inhibitors of Plasmodium falciparum proliferation (AID 504749); further: nearly all actives have a fitted effect of over 60% in size; further: potency means the concentration at half of the fitted maximal effect;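 on activity, negative = inhibition: 0% = DMSO vehicle and full inhibition = artemisinin control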; settings: P. falciparum in erythrocytes, SYBR Green DNA, 72 h, at 28.7 µM (top of the series)
Outline: (§2)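 Quantitative HTS: compounds pinned into medium, infected erythrocytes added (0.3% parasitemia, 2.5% hematocrit), 72 h culture at 37 C under 5% CO2. Saponin/Triton lysis with SYBR Green I, overnight RT, then fluorescence read.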

[7] = tested on: 3D7; assay: as above; settings: P. falciparum in erythrocytes, SYBR Green DNA, 72 h; series mostly up to 28.7 µM
Outline: as §2

[8] = tested on: AA1029; assay: as above; settings: P. falciparum in erythrocytes, SYBR Green DNA, 72 h; series mostly up to 28.7 µM
Outline: as §2

[9] = tested on: 7G8; assay: as above; settings: P. falciparum in erythrocytes, SYBR Green DNA, 72 h; series mostly up to 28.7 µM
Outline: as §2

[10] = measured here: PEO1 parental Z-AUC
[11] = TFE3-RCC UOK109 viability, measured here: UOK109 Z-AUC
[12] = TFE3-RCC viability, measured here: UOK124 Z-AUC
[13] = TFE3-RCC viability, measured here: UOK145 Z-AUC

Question: Which Potency [1] does the source give for CN(C)Cc1cccc(N=C(c2ccccc2)c2c(O)[nH]c3cc(C(=O)N(C)C)ccc23)c1 here?
Answer: 10.5 µM (active)

Question: And the Z-AUC [2]?
Answer: -0.969 (inactive)

Question: What about the Z-AUC [2, 10] of the same molecule?
Answer: -0.73

Question: What about the Z-AUC ([2]; measured here: PEO4 Z-AUC) of the same molecule?
Answer: -1.01

Question: Which results are given for COc1cc(NC(=O)c2ccc(-c3ccc(Cl)cc3)o2)cc(OC)c1?
Answer: Potency [1]: inactive; Potency [3]: inactive; Potency [4]: inactive; Z-AUC [2]: -0.479 (inactive); Z-AUC [2, 10]: -0.389; Z-AUC ([2]; measured here: PEO4 Z-AUC): -0.303

Question: For COc1cc(Nc2ncc(F)c(Nc3ccc4c(n3)NC(=O)C(C)(C)O4)n2)cc(OC)c1OC, which Potency [1] is on record?
Answer: 4.18 µM (active)

Question: And the Potency [4]?
Answer: inactive

Question: What about the Z-AUC [2] of the same molecule?
Answer: 0.179 (inactive)

Question: What about the Z-AUC [2, 10] of the same molecule?
Answer: 0.902

Question: And the Z-AUC ([2]; measured here: PEO4 Z-AUC)?
Answer: 1.16

Question: With CS(=O)(=O)N(Cc1ccco1)CC(O)Cn1c2ccccc2c2ccccc21 (stereo not drawn) as the molecule, how does the Potency [1] read?
Answer: inactive

Question: And the Potency [4]?
Answer: 26.4 µM (active)

Question: And the Z-AUC [2]?
Answer: 1.06 (inactive)

Question: What about the Z-AUC [2, 10] of the same molecule?
Answer: 0.549

Question: What about the Z-AUC ([2]; measured here: PEO4 Z-AUC) of the same molecule?
Answer: 0.481

Question: With COc1ccc2c(Oc3ccc(NC(=O)c4c(C)n(CC(C)(C)O)n(-c5ccccc5)c4=O)cc3F)ccnc2c1 as the molecule, how does the Potency [1] read?
Answer: 23.5 µM (active)

Question: And the Z-AUC [2]?
Answer: -0.152 (inactive)

Question: What about the Z-AUC [2, 10] of the same molecule?
Answer: 0.199

Question: And the Z-AUC ([2]; measured here: PEO4 Z-AUC)?
Answer: 0.0396

Question: What does the source list for CC[C@H]1OC(=O)[C@H](C)[C@@H](O[C@H]2C[C@@](C)(OC)[C@@H](O)[C@H](C)O2)[C@H](C)[C@@H](O[C@@H]2O[C@H](C)C[C@H](N(C)C)[C@@H]2O)[C@](C)(O)C[C@@H](C)CN(C)[C@H](C)[C@@H](O)[C@]1(C)O?
Answer: Potency [1]: 18.7 µM (active); Potency [3]: inactive; Potency [4]: inactive; z-score [5, 11]: -4; z-score [5, 12]: 0.7; z-score [5, 13]: 0.923

Question: Which Potency [1] does the source give for CCOC(=O)O[C@]1(C(=O)OCCl)CC[C@@H]2[C@H]3CCC4=CC(=O)C=C[C@]4(C)[C@@H]3[C@@H](O)C[C@@]21C here?
Answer: 0.118 µM (active)

Question: What about the Potency [3] of the same molecule?
Answer: 0.264 µM (active)

Question: What about the Potency [4] of the same molecule?
Answer: inactive

Question: And the z-score [5, 11]?
Answer: 0.509

Question: And the z-score [5, 12]?
Answer: 0.837

Question: And the z-score [5, 13]?
Answer: 2.11

Question: What about the activity, negative = inhibition ([6]; parasite line A) of the same molecule?
Answer: -7.57% (inactive)

Question: What about the activity, negative = inhibition ([6]; parasite line B) of the same molecule?
Answer: 4.48% (inactive)

Question: What about the outcome [7] of the same molecule?
Answer: inactive

Question: What about the outcome [8] of the same molecule?
Answer: inactive

Question: With CC1(C)O[C@H]2C[C@@H]3[C@H]4CCC5=CC(=O)C=C[C@]5(C)[C@@]4(F)[C@@H](O)C[C@]3(C)[C@]2(C(=O)CO)O1 as the molecule, how does the Potency [1] read?
Answer: 0.003 µM (active)

Question: And the Potency [3]?
Answer: 0.0083 µM (active)

Question: What about the Potency [4] of the same molecule?
Answer: inactive

Question: What about the activity, negative = inhibition ([6]; parasite line A) of the same molecule?
Answer: -0.373% (inactive)

Question: And the activity, negative = inhibition ([6]; parasite line B)?
Answer: -9.39% (inactive)

Question: And the outcome [7]?
Answer: inactive

Question: What about the Potency [9] of the same molecule?
Answer: 8.91 µM (active)

Question: What about the outcome [8] of the same molecule?
Answer: inactive

Question: For O=c1cc(-c2ccccc2)oc2cc(O)c(O)c(O)c12, which Potency [1] is on record?
Answer: inactive

Question: And the Potency [4]?
Answer: inactive

Question: And the Z-AUC [2]?
Answer: 0.741 (inactive)

Question: What about the Z-AUC [2, 10] of the same molecule?
Answer: 0.629

Question: And the Z-AUC ([2]; measured here: PEO4 Z-AUC)?
Answer: 0.577

Question: Which results are given for Cn1cc(C=C2C(=O)Nc3cccnc32)c2ccccc21?
Answer: Potency [1]: inactive; Potency [4]: inactive

Question: For OC[C@H]1O[C@@H](n2cnc3c2NC=NC[C@@H]3O)C[C@H]1O, which Potency [1] is on record?
Answer: inactive

Question: What about the z-score [5, 11] of the same molecule?
Answer: 0.518

Question: What about the z-score [5, 12] of the same molecule?
Answer: 0.532

Question: And the z-score [5, 13]?
Answer: 0.196

Question: With Cc1ccn(-c2ccc(-c3ncco3)cc2)c(=O)c1-c1ccc2nc(N)ncc2c1 as the molecule, how does the Potency [1] read?
Answer: inactive

Question: And the Potency [4]?
Answer: inactive

Question: What about the Z-AUC [2] of the same molecule?
Answer: 1.02 (inactive)

Question: What about the Z-AUC [2, 10] of the same molecule?
Answer: 0.788

Question: What about the Z-AUC ([2]; measured here: PEO4 Z-AUC) of the same molecule?
Answer: 1.07

Question: For COc1cccc(-c2cc(=O)c3ccccc3o2)c1N, which Potency [1] is on record?
Answer: inactive

Question: What about the Potency [3] of the same molecule?
Answer: inactive

Question: And the Z-AUC [2]?
Answer: -0.672 (inactive)

Question: And the Z-AUC [2, 10]?
Answer: -0.47

Question: What about the Z-AUC ([2]; measured here: PEO4 Z-AUC) of the same molecule?
Answer: -0.869

Question: What does the source list for CC(C)(C)COc1ccc(-n2cc(C(=O)O)cn2)cc1C#N?
Answer: Potency [1]: inactive; Potency [3]: inactive; z-score [5, 11]: 1.01; z-score [5, 12]: 0.953; z-score [5, 13]: 0.498

Question: With CCC(=O)O[C@]1(C(=O)CO)CC[C@H]2[C@@H]3CCC4=CC(=O)CC[C@]4(C)[C@@H]3CC[C@@]21C as the molecule, how does the Potency [1] read?
Answer: inactive

Question: What about the Potency [3] of the same molecule?
Answer: 0.209 µM (active)

Question: And the Potency [4]?
Answer: inactive

Question: What about the z-score [5, 11] of the same molecule?
Answer: 1.05

Question: What about the z-score [5, 12] of the same molecule?
Answer: 0.404

Question: And the z-score [5, 13]?
Answer: 0.464

Question: With O=c1cc(CN2CCOCC2)occ1OCCCCCSc1ccnc2cc(C(F)(F)F)ccc12 as the molecule, how does the Potency [1] read?
Answer: inactive

Question: And the Potency [3]?
Answer: 23.5 µM (active)

Question: What about the Z-AUC [2] of the same molecule?
Answer: -0.111 (inactive)

Question: What about the Z-AUC [2, 10] of the same molecule?
Answer: -0.421

Question: And the Z-AUC ([2]; measured here: PEO4 Z-AUC)?
Answer: -0.0909

Question: With O=c1cc(-c2ccccc2)oc2cc(O)cc(O)c12 as the molecule, how does the Potency [1] read?
Answer: inactive

Question: What about the Potency [4] of the same molecule?
Answer: inactive

Question: What about the Z-AUC [2] of the same molecule?
Answer: 1.05 (inactive)

Question: What about the Z-AUC [2, 10] of the same molecule?
Answer: 1.12

Question: What about the Z-AUC ([2]; measured here: PEO4 Z-AUC) of the same molecule?
Answer: 1.3

Question: And the z-score [5, 11]?
Answer: 0.364

Question: What about the z-score [5, 12] of the same molecule?
Answer: 0.638

Question: What about the z-score [5, 13] of the same molecule?
Answer: 0.538

Question: Which results are given for CCC(CC)[C@H](NC(C)=O)[C@@H]1[C@H](O)[C@@H](C(=O)O)C[C@@H]1N=C(N)N?
Answer: Potency [1]: inactive; Potency [3]: inactive; z-score [5, 11]: 0.127; z-score [5, 12]: -0.172; z-score [5, 13]: -0.0122

Question: Which results are given for O=C(Nc1c(Cl)cncc1Cl)c1ccc(OC(F)F)c(OCC2CC2)c1?
Answer: Potency [1]: inactive; Potency [3]: inactive; Potency [4]: inactive; Z-AUC [2]: 0.0747 (inactive); Z-AUC [2, 10]: 0.551; Z-AUC ([2]; measured here: PEO4 Z-AUC): 0.508; z-score [5, 11]: -0.715; z-score [5, 12]: 0.259; z-score [5, 13]: 0.585

Question: Which Potency [1] does the source give for Oc1ccc(C2=Cc3ccc(O)cc3OC2)cc1 here?
Answer: 5.9 µM (active)

Question: What about the Z-AUC [2] of the same molecule?
Answer: -0.664 (inactive)

Question: What about the Z-AUC [2, 10] of the same molecule?
Answer: -0.782

Question: What about the Z-AUC ([2]; measured here: PEO4 Z-AUC) of the same molecule?
Answer: -0.812

Question: What does the source list for CCC(=O)NC[C@H](Cc1ccc(OCCc2nc(-c3ccccc3)oc2C)cc1)NC(C)=CC(=O)c1ccc(C(F)(F)F)cc1?
Answer: Potency [1]: 23.5 µM (active); Potency [4]: inactive

Question: For Cc1c(NC(=O)c2ccc(C(C)(C)C)cc2)cccc1-c1cn(C)c(=O)c(Nc2ccc(C(=O)N3CCOCC3)cc2)n1, which Potency [1] is on record?
Answer: 14.8 µM (active)

Question: And the Potency [4]?
Answer: 18.7 µM (active)

Question: And the Z-AUC [2]?
Answer: 1.16 (inactive)

Question: What about the Z-AUC [2, 10] of the same molecule?
Answer: 0.745

Question: And the Z-AUC ([2]; measured here: PEO4 Z-AUC)?
Answer: 0.879

Question: Which Potency [1] does the source give for CN(C[C@@H]1COCCO1)S(=O)(=O)Nc1ccc2ccc3ncc(-c4cnn(C)c4)cc3c(=O)c2c1 here?
Answer: 16.6 µM (active)

Question: What about the Potency [3] of the same molecule?
Answer: 4.18 µM (active)

Question: What about the Z-AUC [2] of the same molecule?
Answer: -0.656 (inactive)

Question: What about the Z-AUC [2, 10] of the same molecule?
Answer: -0.332

Question: And the Z-AUC ([2]; measured here: PEO4 Z-AUC)?
Answer: -0.0714
